Bioassay records deposited in PubChem BioAssay by National Center for Advancing Translational Sciences (NCATS).
This is a sample that favours compounds with a hit; in the whole collection about 19% have one here.
TDP1 cell CPT: DT40-hTDP1 cell growth loss with CPT; chicken DT40 Tdp1-/-;hTDP1 cells + 20 nM CPT, ATP luminescence, 48 h; Potency, µM (doses to about 46.2 µM), for inactives: at the top dose activity change, negative = growth inhibition, usual class: inhibitors; 420,000 tested, 12% active; further: potency means the concentration at half of the fitted maximal effect; nearly all actives have a fitted effect of over 55% in size
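Cell growth measured by CellTiter-Glo luminescence after a minimum 48 h, 37 C compound exposure with 20 nM CPT in Tdp1-knockout DT40 cells stably expressing hTDP1, seeded 400/well; qHTS titration format.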
TDP1 cell noCPT: qHTS for Inhibitors of human tyrosyl-DNA phosphodiesterase 1 (TDP1): qHTS in cells in absence of CPT; DT40 Tdp1-/- hTDP1 cells, no CPT, ATP luminescence, 48 h; Potency, µM (doses to about 46.2 µM), inactives show at the highest dose activity change, negative = growth inhibition, actives largely listed as inhibitors; 420,000 tested, 15% active; AID 686978, 2013; further: potency means the concentration at half of the fitted maximal effect; nearly all actives have a fitted effect of over 55% in size
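A cellular qHTS used chicken DT40 cells lacking endogenous Tdp1 but carrying stably transfected human TDP1. Compounds were applied without camptothecin, and cell growth kinetics were judged by ATP-dependent luminescence after ≥48 hr.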
IL1B secr inh: blocks inflammasome-driven IL-1 beta release. THP-1 LPS/ATP IL-1B secretion, AlphaLISA, 16 h; stronger effect = lower value. activity change, % at 57.5 µM. 360,000 tested, 4.7% active; in the data active means activity change below about -50%; inconclusive means mostly about -30% to -49%
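Secreted IL-1B measured by AlphaLISA bead assay after 16 h compound exposure of THP-1 cells; compounds (final up to 57.5 uM) added 1 h before LPS (250 ng/mL) and ATP (1.25 mM) stimulation; lower signal means less secretion.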
HT1080-NT tox: kills 2HG-producing HT-1080-NT fibrosarcoma cells | HT-1080-NT fibrosarcoma viability, CellTiter-Glo ATP luminescence, 48 h | Potency, µM (series often up to 46.1 µM), for inactives: top-dose activity, negative = less viability, actives largely listed as cytotoxic | 360,000 tested, 1.6% active;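 further: NT is the 2HG producing partner of a matched IDH1 knockdown line; potency means the concentration at half of the fitted maximal effect; 0% = DMSO-treated cells and -100% = media-only wells without cells; nearly all actives have a fitted effect of over 55% in size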
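Viability of the 2HG-overproducing fibrosarcoma line after 48 hours of compound exposure at 37 degrees C was determined by luminescence with CellTiter-Glo, and concentration-effect curves were then fitted and categorized.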
HT1080 IDH1KD tx: HT-1080 IDH1 knockdown cell toxicity (counter line); HT-1080 IDH1 knockdown viability, ATP luminescence, 48 h; Potency, µM (top dose mostly 46.1 µM), without a hit: at the top dose activity, negative = toxicity, usual class: cytotoxic; 360,000 tested, 2% active;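 further: potency means the concentration at half of the fitted maximal effect; 0% = DMSO wells and -100% = cell-free medium wells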
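Assay cells: HT-1080 with IDH1 knockdown, 750 per well, RPMI/5% FBS. Exposure: 48 h at 37 °C following 2 h pre-incubation. Read: CellTiter-Glo luminescence; fitted concentration-response, curve class assigned.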
The depositor's hits bear a star; i = inactive; ? = inconclusive; . = no result given; [ ] = remark or other dose. Unless noted, the call rests on the fitted dose curve; in most records, active means well fitted curve in the direction sought with a large enough effect; inconclusive means small, poorly fitted or top-dose-only effect, or another doubt; inactive means no such curve, though single readings can be large; an effect the other way counts as inactive or inconclusive. Unless noted, on the % scale 0 is the no-effect control and ±100 the full control effect.

SMILES	TDP1 cell CPT	TDP1 cell noCPT	IL1B secr inh	HT1080-NT tox	HT1080 IDH1KD tx
COc1ccccc1Cc1c(-c2ccccc2)nc2ccc(Cl)cn12	?	?	28.5	-23.1%	-12.7%
CCCCCOC(=O)CSc1nnc(-c2ccccc2)c(=O)[nH]1	-4.6%	-7.9%	21.7	7.6%	-3.4%
Cc1ccc(C(=O)COc2ccccc2-c2ccccc2)cc1	23.1µM*	25.9µM*	-3.8	-5.4%	1.8%
O=C(Nc1ccc(C(F)(F)F)cc1)C1(c2cccs2)CCOCC1	?	23.1µM*	.	.	.
COc1ccc([C@H]2[C@H]3C=CC[C@@H](C)[C@@H]3C(=O)N2Cc2ccccc2)cc1Cl	?	16.4µM*	46.3	-25.8%	-1.6%
CCCCC(CC)CNC(=O)C1C2C=CC(C2)C1C(=O)O (configuration not stated)	-12.4%	0.7%	5.0	0.0%	9.5%
CCN(c1ccccc1)S(=O)(=O)c1ccc2ccccc2c1	-3.8%	-19.3%	6.9	-6.4%	2.6%
COc1ccc(C(=O)OCCOc2cccc(Cl)c2)cc1S(=O)(=O)N1CCOCC1	?	?	i	-14.0%	-13.5%
N=Nc1c(O)n(CC(=O)Nc2ccccc2)c2ccccc12	?	-16.5%	-4.8	-1.3%	-1.3%
COc1ccc(-c2cc(C#N)nc(Cl)n2)cc1	4.11µM*	4.61µM*	.	7.31µM*	9.2µM*
O=C(CN1C(=O)NC2(CCCc3ccccc32)C1=O)NC1CCCCC1 (configuration not stated)	-3.9%	-6.4%	11.4	-5.6%	-2.5%
CC[C@@H]1C(c2cccc(Cl)c2)=NN(c2ccc(Br)cc2)[C@H]1C(=O)N1CCOC1=O	?	?	-66.1*	?	?
COc1ccc(OC)c(-c2csc(NC(=O)COC(=O)C3(C)CC3(Cl)Cl)n2)c1 (configuration not stated)	?	?	-23.7	-0.9%	-2.1%
CC1=C(C(=O)OC2CCCCCCC2)C(c2ccc(O)cc2)NC(=O)N1 (configuration not stated)	?	?	-54.6*	?	5.3%[9.24 µM]
C=CCNC(=O)/C(C#N)=C/c1c(N2CCN(c3ccc(OC)cc3)CC2)nc2c(C)cccn2c1=O	?	13µM*	9.6	-19.0%	-18.4%
COc1cccc(NC(=O)CSCn2nnc3c(=O)[nH]c(Cc4ccc(F)cc4)nc32)c1	-21.6%	4.11µM*	.	.	.
CC(Oc1ccccc1)C(=O)Nc1ccc(C(=O)OCc2cc(=O)n3nc(C(C)C)sc3n2)cc1 (configuration not stated)	3.8%	-24.6%	.	.	.
COc1ccc(NC(=O)c2cccnc2NCCc2ccccc2)cc1	20.6µM*	?	-3.3	-7.3%	-4.1%
COc1ccc(Cn2c(CCC(=O)Nc3ccccc3OC)nc3cccnc32)cc1	?	?	6.9	5.8%	5.4%
COc1cc(CNCCc2ccccc2)ccc1OCc1ccc(Cl)nc1	?	?	-52.1*	-26.8%	?
CCN(CC)S(=O)(=O)c1ccc2c(c1)N(CC(=O)N1CCC(C(N)=O)CC1)C(=O)CO2	21.1%	2.6%	15.3	16.0%	9.4%
Cn1cc(Br)c(C(=O)Nc2sc3c(c2C(N)=O)CCCC3)n1	?	16.4µM*	-81.7*	-8.9%	-3.6%
CC(OC(=O)c1cc(Br)ccc1O)C(=O)Nc1ccc(S(=O)(=O)N2CCCC2)cc1 (configuration not stated)	?	16.4µM*	?	?	?
O=C(CCCN1C(=O)/C(=C/c2ccccc2OC(F)F)SC1=S)Nc1cccnc1	25.9µM*	13µM*	-85.1*	-1.0%	-22.7%
Clc1ccc(C[n+]2csc3ccccc32)cc1	0.411µM*	0.517µM*	-110.1*	-3.9%	-9.4%
SMILES	TDP1 cell CPT	TDP1 cell noCPT	IL1B secr inh	HT1080-NT tox	HT1080 IDH1KD tx
CCOC(=O)c1cnc2c(OC)cccc2c1N1CCN(c2ccccc2OC)CC1	?	13µM*	-96.9*	-26.4%	-14.6%
O=c1cc(NCc2ccccc2)[nH]c(=O)[nH]1	-0.5%	-4.9%	3.6	8.5%	6.6%
O=C(c1csc2ccccc12)N1CCCCCC1	20.6µM*	18.4µM*	3.3	1.7%[9.24 µM]	-14.3%
CCOC(=O)N1CCN(C(=O)c2ccc3nc(SCc4ccc(F)cc4)n(C)c3c2)CC1	23.1µM*	20.6µM*	?	-7.6%	-6.5%
O=C(COC(=O)/C=C/c1ccc(Cl)cc1)NC1CCCCCC1	-6.1%	-23.8%	-2.3	-10.5%	9.6%
Cc1cccc(C(=O)Nc2nnc(S(=O)(=O)N(C)Cc3ccco3)s2)c1	?	?	-2.9	-15.2%	-1.3%
CC(C)(CNC(=O)c1ccc(S(=O)(=O)Nc2ccc(Cl)cc2)cc1)N1CCOCC1	?	?	46.6	-12.5%	-12.4%
CC1(C(=O)NS(C)(=O)=O)CCN1C(=O)Cc1ccc(-c2ccccc2)cc1 (configuration not stated)	-10.5%	-4.0%	5.2	?	9.3%
COc1ccc(Cl)cc1Nc1nc2ccc(C)cc2n2cnnc12	23.1µM*	14.6µM*	59.7	14.0%	19.1%
CC(C)NC(=O)C1(C)CCCN1C/C=C/c1ccccc1 (configuration not stated)	20.6µM*	23.1µM*	36.6	17.5%	-3.4%
COc1ccccc1CNc1nc(C)c(C(=O)N(C)C)s1	?	?	37.5	14.9%	3.3%
COc1cccc(CNC(=O)c2cc(=O)[nH]c3ccc(S(=O)(=O)N4CCCC4)cc23)c1	0.8%	10.6%	.	.	.
NC(Cc1ccccc1)C(O)(c1ccccc1)c1ccccc1 (configuration not stated)	?	?	?	-19.4%	-28.0%
O=C(N/N=C/c1ccc(-c2ccc([N+](=O)[O-])cc2)o1)C(O)c1ccccc1 (configuration not stated)	?	?	-248.5*	-0.8%	-1.0%
Cc1cc(NC(=O)CN2C(=O)NC3(CCCCCC3)C2=O)ccc1Br	?	20.6µM*	-13.2	?	?
Cc1ccc(C2=NN(C(=O)CN3C(=O)c4ccccc4S3(=O)=O)C(c3ccco3)C2)cc1 (configuration not stated)	13µM*	?	0.0	-3.0%	1.7%
COc1ccc(CNC(=O)c2ccc(CS(=O)c3ccccc3)o2)cc1 (configuration not stated)	0.0%	4.1%	-23.4	1.4%	8.6%
CCOC(=O)N1CCN(C(=O)C[C@@H]2C[C@@]3(C(=O)OCC)CCC=C3N(Cc3ccco3)C2=O)CC1	0.1%	-12.5%	3.6	24.7%	10.9%
C=CCSC1=NC(=O)/C(=C/c2cccs2)S1	?	?	-100.2*	4.7%	-1.9%
Cc1c(O)nc(SCC(=O)Nc2nccs2)n(-c2ccccc2F)c1=O	4.5%	-1.2%	8.8	2.8%	4.5%
O=C(N/N=C/c1ccc([N+](=O)[O-])o1)C(O)c1ccccc1 (configuration not stated)	8.2µM*	6.51µM*	-6.7	?	-27.5%
CCCCCC(=O)Oc1cccc(N2C(=O)C3CCCCC3C2=O)c1 (configuration not stated)	6.1%	-0.1%	8.3	11.4%	-7.7%
